# Compounds with a hit are over-represented: about 5.7% of the library has one in this group of screens.
# GLP-1R inv ag = qHTS of GLP-1 Receptor Inverse Agonists (Inhibition Mode); Potency, µM (series often up to 38.3 µM), for the others: top-dose activity change, negative = inhibition, hits mostly inhibitors; actives 1.6% (n = 410,000); AID 624417, 2012; HEK293 GLP-1R CRE-luciferase, luminescence, 24 h; GLP-1R form is constitutively active; Glucagon-like peptide 1 receptor (Homo sapiens), P43220; also: potency is read from the fitted curve at half-maximal effect; % is scaled to controls: 0 for no effect and ±100 for the full control effect; nearly all actives have a fitted effect of over 55% in size
#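 Cells are plated, allowed 12 hours at 37 deg C, then treated with compounds for 24 hr before luciferase detection reagent is added and luminescence is read after 12 min at room temperature. The HEK293 line carries constitutively active GLP-1R with a cAMP-responsive reporter.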
# DRD3 antagonist = qHTS of D3 Dopamine Receptor Antagonist: qHTS; D(3) dopamine receptor (Homo sapiens), P35462; max response, negative = inhibition, %; actives 2.5% (n = 360,000); D3R cells, DiscoveRx beta-arrestin luminescence, antagonist mode; stronger effect = lower value; in the data active = max response below about -50%; inconclusive = no clear call, values can overlap the other calls; also: % is scaled to controls: 0 for no effect and ±100 for the full control effect
# Target sequence (P35462 whole entry, looked up): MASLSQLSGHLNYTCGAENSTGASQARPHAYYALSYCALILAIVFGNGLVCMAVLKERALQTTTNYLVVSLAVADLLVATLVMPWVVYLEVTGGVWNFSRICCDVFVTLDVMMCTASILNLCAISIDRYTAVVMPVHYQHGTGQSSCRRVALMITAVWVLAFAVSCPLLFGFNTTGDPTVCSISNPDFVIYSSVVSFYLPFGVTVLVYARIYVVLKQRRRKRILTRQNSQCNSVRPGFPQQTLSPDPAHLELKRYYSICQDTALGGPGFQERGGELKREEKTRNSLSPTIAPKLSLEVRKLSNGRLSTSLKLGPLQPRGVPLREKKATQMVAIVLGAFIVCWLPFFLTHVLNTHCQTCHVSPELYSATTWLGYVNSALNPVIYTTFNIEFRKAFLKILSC
#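 Cells plated overnight at 1500 cells/well, then exposed to library compounds with dopamine controls for 90 minutes at 37 degrees C. DiscoveRx reagent added for 30–60 minutes at room temperature; luminescence read, quantitative HTS format.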
# DRD3 agonist = qHTS of D3 Dopamine Receptor Agonist: qHTS; D(3) dopamine receptor (Homo sapiens), P35462; D3R DiscoveRx beta-arrestin cells, luminescence, 90 min; max activation, %; actives 0.58% (n = 410,000); AID 652048, 2013; in the data active = max activation above about 30%; also: 0% is about no effect
#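 Cells at 1500/well, incubated overnight, then treated with pinned compounds (dopamine as control) for 90 min at 37 degrees C. DiscoveRx reagent added for 30 - 60 minutes at room temperature; luminescence read.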
# GLP1R ag = qHTS of GLP-1 Receptor Agonists. HEK293 GLP-1R CRE-luciferase, luminescence, 4-6 h; cells express a hypersensitive GLP-1R form. Potency, µM (top dose mostly 45.6 µM), inactives show top-dose activation, hits mostly activators. actives 0.007% (n = 380,000). Glucagon-like peptide 1 receptor (Homo sapiens), P43220. AID 624172, 2012; also: potency is read from the fitted curve at half-maximal effect; % of control where 0% means no effect
# ClpP mod = qHTS Assay for Activators of ClpP. ATP-dependent Clp protease proteolytic subunit (Bacillus subtilis (strain 168)), P80244. Potency, µM (top dose mostly 57.5 µM), inactives show at the top dose activity change, negative = active. purified B. subtilis ClpP, FRET peptide cleavage, 20 min. actives 1.9% (n = 340,000); active = well fitted falling curve with a large enough effect; inconclusive = small, poorly fitted or top-dose-only effect; inactive = no such curve, though single readings can be large or run the other way; also: potency is read from the fitted curve at half-maximal effect; the source files actives as falling curves though it sought activators and does not explain the sign; nearly all actives have a fitted effect of over 65% in size
# Target sequence (P80244 whole entry, looked up): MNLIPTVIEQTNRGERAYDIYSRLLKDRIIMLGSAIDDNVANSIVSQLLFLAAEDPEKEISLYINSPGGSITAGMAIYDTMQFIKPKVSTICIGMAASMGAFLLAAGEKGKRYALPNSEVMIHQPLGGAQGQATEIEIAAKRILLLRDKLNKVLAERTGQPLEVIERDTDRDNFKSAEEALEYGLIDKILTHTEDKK
#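 FRET quenching reversal measured ClpP activation: 10 microg/mL B. subtilis ClpP at pH 8 with the FRET-FV decapeptide, read at 430 nm after 320 nm excitation. The 20-min minus 0-min signal was scaled between DMSO/no-enzyme wells and ADEP (5.8 microM final).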
# HEK293 tox = qHTS of GLP-1 Receptor Inverse Agonists: Cytotox Screen | HEK293 cAMP-luciferase reporter cells, luminescence, 24 h | Potency, µM (series often up to 38.3 µM), inactives show at the highest dose activity change, negative = inhibition, most hits filed as inhibitors | actives 0.13% (n = 410,000) | AID 624418, 2012;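 also: loss of luciferase light is scored as toxicity; potency is read from the fitted curve at half-maximal effect; % is scaled to controls: 0 for no effect and ±100 for the full control effect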
#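 Luminescence readout: signal drop marks cytotoxicity. Plated cells grew 12 h at 37 °C, 5% CO2, received 23 nL compound for 24 h, then got luciferase reagent, read after 12 min at RT.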
# Active calls of the source: *; ? = inconclusive; . = no result shown; ! = not confirmed by another sample; [ ] = another dose, or the depositor's remark. Unless noted, calls follow the shape of the dose curve; as a rule, active = well fitted curve in the direction sought with a large enough effect; inconclusive = small, poorly fitted or top-dose-only effect, or another doubt; inactive = no such curve, though single readings can be large; an effect the other way counts as inactive or inconclusive.
SMILES,GLP-1R inv ag,DRD3 antagonist,DRD3 agonist,GLP1R ag,ClpP mod,HEK293 tox
CC1(Oc2ccc(Cl)cc2)CCN(Cc2ccc(OC(F)(F)F)cc2)C1 (configuration not stated),-17.8%,5.1,-6.2,-1.3%,0.3%,5.0%
CCOC(=O)C1(Cc2ccccc2C)CCCN(C(=O)COC)C1 (configuration not stated),1.4%,-12.9,-0.3,2.6%,-2.0%,13.5%
CCOc1ccc(CCNC(=O)Cn2c(C)c3cnn(-c4ccccc4)c(=O)c3c2C)cc1,14.1%,.,-5.8,.,1.3%,5.9%
CCc1ccc([C@@H]2CC=C(C(=O)O)[C@H](c3ccc(F)cc3)N2S(=O)(=O)c2ccc(C)cc2)cc1,-3.6%,-52.4*,4.0,-0.7%,1.0%,-1.3%
Cc1ccc2oc(=O)c3cc(C(=O)N4CCN(c5ccccc5F)CC4)sc3c2c1,-16.1%,.,-0.4,-1.5%,-3.5%,-29.3%
O=C(Nc1ccc(Cl)c(S(=O)(=O)N2CCOCC2)c1)c1ccccc1-c1ccc(C(F)(F)F)cc1,2.82µM*,16.9,-9.2,19.1%,1.3%,2.4%
Cc1csc(NC(=O)c2ccc(N3CCCC3=O)cc2)n1,2.24µM*,0.9,-0.1,-5.5%,-10.4%,5.2%
Cc1c2cnn(CC(=O)Nc3cccc(C(F)(F)F)c3)c(=O)c2c(C)n1Cc1ccccc1Cl,?,.,5.6,.,-15.5%,1.6%
COc1ccc(C)cc1NC(C)C(=O)c1c[nH]c2ccccc12 (configuration not stated),.,.,.,.,1.5%,.
CCCc1cc(=O)[nH]c(SCc2nc(-c3ccc(OC)cc3)no2)n1,4.8%,.,6.5,.,0.9%,4.2%
S=C(Nc1ccccc1Cl)N(Cc1ccccc1)Cc1ccccn1,10µM*,-1.1,-0.5,5.4%,.,?
c1ccc(CC2CCN(Cc3ccccn3)CC2)cc1,-28.9%,-4.1,-17.1,-3.8%,1.3%,-16.1%
CC(NS(=O)(=O)c1ccc(Br)cc1F)[C@H](O)c1ccccc1 (some centres not stated),-16.4%,13.7,2.9,-5.8%,1.5%,1.8%
O=C(OCc1cc(=O)n2ccsc2n1)C1(c2ccccc2)CC1,45.4%,-2.4,-0.1,4.2%,-29.1%,3.4%
COc1nc(-c2ccccc2)cc(-c2ccc(OC)c(OC)c2)n1,0.0%,54.9,98.3*,2.1%,22.4µM*,-3.5%
COc1c2ccoc2c(OC[C@@H](OC(C)=O)C(C)(C)O)c2oc(=O)ccc12,4.3%,30.3,48.1*,3.0%,-6.8%,9.4%
CCN(CC(=O)NCc1cccs1)C(=O)/C=C/c1ccc(F)cc1,-11.5%,29.2,0.3,3.8%,1.0%,-5.5%
COc1ccc2cc(C(c3nnnn3CC3CCCO3)N3CCOCC3)c(=O)[nH]c2c1 (configuration not stated),4.0%,-17.5,-15.3,5.2%,25.1µM*,-7.4%
N#Cc1ccccc1NC(=O)C1CC(=O)N(c2ccc3c4c(cccc24)CC3)C1 (configuration not stated),11.5%,1.0,6.5,9.1%,.,15.7%
CCCC(=O)Nc1nnc(-c2ccco2)s1,25.2%,-66.4*,4.4,-2.0%,-17.4%,-5.5%
COc1cc(-c2nc3ncccn3c2Nc2ccc(C)cc2C)ccc1O,-24.2%,.,-24.0,.,-4.4%,-18.9%
CC(C)(C)C(=O)OCOC(=O)[C@@H]1N2C(=O)[C@@H](N=CN3CCCCCC3)[C@H]2SC1(C)C,-12.4%,0.0,31.6*!,-0.1%,-19.4%,7.1%
C=CCOC(=O)Nc1c(C(=O)OC)[nH]c2ccc(Cl)cc12,-25.8%,0.0,-2.6,-3.7%,31.6µM*,46.4%
Cc1ccc(Nc2c(-c3ccc(N4CCOCC4)cc3)nc3c(C)cccn23)cc1,-5.7%,.,3.9,.,4.1%,9.2%
CCCCN(CCCNC(=S)NCCCc1cnc[nH]1)c1ccc(Br)cn1,.,.,.,4.7%,.,.
SMILES,GLP-1R inv ag,DRD3 antagonist,DRD3 agonist,GLP1R ag,ClpP mod,HEK293 tox
CCOc1c2ccc(C(=O)N[C@H](C)C3CCCCC3)cc2nn1CC,-6.4%,-82.2*,-9.1,8.9%,3.6%,9.6%
N#CCCCC#Cc1ccc2c(c1)COc1c3ccccc3nn1-2,2.51µM*,56.8,1.8,-4.3%,-3.2%,6.3%
CCN(CC)S(=O)(=O)c1cc(NC(=O)C2CC(=O)N(Cc3ccccc3)C2)ccc1Cl (configuration not stated),10µM*,30.4,1.5,13.5%,0.0%,-9.0%
CCOC(=O)c1cccc(NC(=O)[C@H](CSCc2ccccc2)N2Cc3ccccc3C2=O)c1,?,.,0.5,0.7%,-11.3%,-1.4%
COCCc1nn2c(=O)cc(COC(=O)COc3ccccc3C)nc2s1,5.5%,.,-7.6,.,-0.8%,2.1%
COc1cccc(-c2nn(C)c3sc(C(=O)NCc4ccco4)cc23)c1,?,-3.6,0.0,3.0%,22.4µM*,-3.1%
COc1ccccc1N1CCN(Cc2cccs2)CC1,-14.1%,-82.3*,-34.8,1.6%,-1.3%,-6.0%
COc1ccc2occ(C(C)=O)c2c1,13.8%,-6.7,-1.9,-1.5%,-2.8%,7.4%
COc1ccccc1-c1cc(C(=O)N/N=C/c2ccc(C)s2)c2ccccc2n1,-7.6%,-22.0,1.6,-3.8%,-4.5%,-3.6%
COCCN1C2=C(C(=O)CC(C)(C)C2)C(c2ccc(OC)c(OC)c2)C2=C1CC(C)(C)CC2=O,4.5%,24.8,7.7,0.6%,10µM*,-1.6%
Cc1scc(C(=O)N/N=C/c2ccc(OCC(C)C)cc2)c1C,8.91µM*,3.9,7.5,-4.4%,-0.7%,2.0%
CNC(=S)N1N=C(c2ccc(OC)cc2)CC1c1ccccc1Cl (configuration not stated),10µM*,-6.4,5.6,11.9%,0.3%,15.1%
Cc1nc(-c2coc3cc(OCC(=O)O)ccc3c2=O)cs1,0.0%,15.2,3.0,-16.7%,35.5µM*,4.0%
Cc1ccc(Cl)cc1N1CCN(C(=O)c2cnc(N3CCOCC3)c3ccccc23)CC1,?,.,1.8,.,31.6µM*,-7.7%
